Assay results as given in PubChem BioAssay (Tox21).
Several values for one entry are separate records, joined by “and”; a condition that tells them apart may be missing. Equal entries are not always repeated. A structure can be active in one record and inactive in another. Activity calls are given as the source filed them. Entries that show only a call come without a potency. Unless noted, calls come from the whole dose curve; as a rule, active = well fitted curve in the direction sought with a large enough effect in the repeat runs; inconclusive = weak or mixed curves; inactive = no such curve, though single readings can be large; an effect the other way counts as inactive or inconclusive.

Columns and labels:
[1] = qHTS assay for small molecule agonists of the p53 signaling pathway (AID 651631; calls by dose curve; note: nearly all actives have a fitted effect of over 15% in size)
Outline: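 p53RE-bla HCT-116 cells; compounds 16 h, 37 °C; LiveBLAzer B/G FRET substrate 2 h RT; fluorescence intensity read-out, qHTS format.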

[2] = qHTS assay for small molecules that induce genotoxicity in human embryonic kidney cells expressing luciferase-tagged ATAD5 (AID 651632); note: nearly all actives have a fitted effect of over 15% in size
Outline: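 HEK293T cells carrying a luciferase reporter tagged to ATAD5 were exposed to compound or DMSO vehicle for 16 hr at 37C, 5% CO2. Amplite was added, and after 30 min at room temperature luciferase activity was read as a marker of ATAD5 induction.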

[3] = qHTS assay for small molecules that induce genotoxicity in human embryonic kidney cells expressing luciferase-tagged ATAD5 - cell viability (AID 651634; calls by dose curve; note: nearly all actives have a fitted effect of over 25% in size)
Outline: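 HEK293T cells expressing luciferase-tagged ATAD5 were exposed to compound or DMSO for 15.5 hr at 37C, 5% CO2. Viability was then read as live-cell protease activity by CellTiter-Fluor fluorescence after 30 min at 37C.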

[4] = qHTS assay for small molecule disruptors of the mitochondrial membrane potential - cell viability (AID 720634; calls by dose curve; note: nearly all actives have a fitted effect of over 20% in size; note: potency is the fitted concentration of half-maximal effect)
Outline: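 HepG2 cells seeded overnight at 37 C, then exposed to compound or DMSO for 1 hr at 37 C, 5% CO2. m-MPI dye added, then CellTiter-Glo for 30 min at room temperature; viability read as ATP luminescence.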

[5] = qHTS assay for small molecule disruptors of the mitochondrial membrane potential (AID 720635); note: potency is the fitted concentration of half-maximal effect
Outline: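 HepG2 cells exposed to compound 1 hr at 37C, then Mito-MPS dye 30 min. Ratio read of aggregate (540/590 nm) versus monomer (490/535 nm) fluorescence.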

[6] = qHTS assay to test for compound auto fluorescence at 590 nm (red) in HepG2 cells (AID 720674)
Outline: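 HepG2 cells, 2,000 per well in MEM with 10% FBS, attached overnight at 37 C, then got 23 nL compound or DMSO. After 1 hr at 37 C, 5% CO2, red fluorescence was read at 540/590 nm against Rose Bengal sodium as reference.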

[7] = qHTS assay to test for compound auto fluorescence at 535 nm (green) in HepG2 cells (AID 720675)
[8] = qHTS assay to test for compound auto fluorescence at 460 nm (blue) in HEK293 cells (AID 720678)
Outline: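 After cell attachment (4-5 hr, 37C), compounds were pinned onto HEK293 monolayers in 10% dialyzed FBS medium. The blue channel (405/460 nm) was read following overnight culture. Equivalency was calculated against triamterene.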

[9] = qHTS assay to test for compound auto fluorescence at 590 nm (red) in HEK293 cells (AID 720679)
Outline: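 Plates of HEK293 cells (10% dialyzed FBS) are treated with 23 nL compound or DMSO vehicle after a 4-5 hr attachment period, incubated overnight at 37C, and read for red fluorescence at 540/590nm.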

[10] = qHTS assay to test for compound auto fluorescence at 535 nm (green) in HEK293 cells (AID 720680)
[11] = qHTS assay to test for compound auto fluorescence at 460 nm (blue) in HEK293 cell free culture (AID 720681)
Outline: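 Compounds were added to cell-free DMEM with 10% FBS and fluorescence read directly. The blue channel used 405 nm excitation and 460 nm emission, with triamterene as the reference fluorophore.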

[12] = qHTS assay to test for compound auto fluorescence at 535 nm (green) in HEK293 cell free culture (AID 720682)
Outline: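 Cell-free medium (DMEM, 10% FBS) receives compound or DMSO by pintool. Plate read directly at Ex 485/Em 535 nm. Signal converted to fluorescein equivalency.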

[13] = qHTS assay to test for compound auto fluorescence at 590 nm (red) in HEK293 cell free culture (AID 720683)
Outline: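 Cell-free wells of DMEM with 10% FBS received compound, and intrinsic fluorescence was read at excitation/emission 540/590 nm. Values expressed as equivalence to Rose Bengal sodium.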

[14] = qHTS assay to test for compound auto fluorescence at 590 nm (red) in HepG2 cell free culture (AID 720684)
Outline: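 Compound was pinned into wells holding MEM with 10% FBS and no cells, and red fluorescence was read at Ex/Em 540/590 nm. Signal is expressed as auto fluorescence equivalency relative to Rose Bengal sodium.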

[15] = qHTS assay to test for compound auto fluorescence at 460 nm (blue) in HepG2 cell free culture (AID 720685)
Outline: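 Compound (23 nL) or DMSO pinned into cell-free MEM with 10% FBS; blue fluorescence read at 405/460 nm excitation/emission, expressed as auto-fluorescence equivalency to triamterene.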

[16] = qHTS assay to test for compound auto fluorescence at 535 nm (green) in HepG2 cell free culture (AID 720686)
[17] = qHTS assay to test for compound auto fluorescence at 460 nm (blue) in HepG2 cells (AID 720687)
Outline: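 HepG2 cells in MEM with 10% FBS, attached overnight at 37 C, were exposed to compound or DMSO for 1 hr at 37 C, 5% CO2. Blue fluorescence was read at 405/460 nm, with triamterene as reference fluorophore.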

[18] = qHTS assay for small molecule agonists of the p53 signaling pathway - cell viability (AID 651633; calls by dose curve;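 note: p53RE-bla HCT reporter cells with a stable beta-lactamase p53 reporter; nearly all actives have a fitted effect of over 30% in size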)
Outline: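 p53RE-bla cells were treated with compound for 16 hours at 37 C. Cytotoxicity was then measured as CellTiter-Glo luminescence after 30 min at room temperature.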

[19] = target: Glucocorticoid receptor (Homo sapiens) (UniProt P04150); test: qHTS assay to identify small molecule agonists of the glucocorticoid receptor (GR) signaling pathway (AID 720691; active = well fitted activation curve with a large enough effect in the signal ratio in the repeat runs, not every such curve was filed as active; inconclusive = weak or mixed curves, or effect the other way; inactive = no such curve, though single readings can be large or run the other way; the % refers to the signal ratio; note: potency is the fitted concentration of half-maximal effect); conditions: GR-bla HeLa, beta-lactamase reporter ratio, 18 h; activation: at 62.4 µM (top of the series) unless noted
Outline: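 GR-bla HeLa cells (beta-lactamase reporter under glucocorticoid response element) were plated 4 h at 37 C/5% CO2, given compounds in DMSO, and incubated 18 h at 37 C. LiveBLAzer B/G FRET substrate was added for 2 h at room temperature, then fluorescence intensity read.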

[20] = target: Glucocorticoid receptor (Homo sapiens) (UniProt P04150); test: qHTS assay to identify small molecule antagonists of the glucocorticoid receptor (GR) signaling pathway (AID 720692; active = well fitted inhibition curve with a large enough effect in the signal ratio in the repeat runs, not every such curve was filed as active; inconclusive = weak or mixed curves, or effect the other way; inactive = no such curve, though single readings can be large or run the other way; the % refers to the signal ratio)
Outline: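 GR-bla HeLa cells (beta-lactamase reporter under glucocorticoid response element) were pre-plated 4 h at 37 C, treated with compounds plus 5 nM dexamethasone (final) for 18 h, then read by LiveBLAzer B/G FRET fluorescence after 2 h.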

Glucocorticoid receptor (Homo sapiens), sequence (P04150 whole entry, looked up): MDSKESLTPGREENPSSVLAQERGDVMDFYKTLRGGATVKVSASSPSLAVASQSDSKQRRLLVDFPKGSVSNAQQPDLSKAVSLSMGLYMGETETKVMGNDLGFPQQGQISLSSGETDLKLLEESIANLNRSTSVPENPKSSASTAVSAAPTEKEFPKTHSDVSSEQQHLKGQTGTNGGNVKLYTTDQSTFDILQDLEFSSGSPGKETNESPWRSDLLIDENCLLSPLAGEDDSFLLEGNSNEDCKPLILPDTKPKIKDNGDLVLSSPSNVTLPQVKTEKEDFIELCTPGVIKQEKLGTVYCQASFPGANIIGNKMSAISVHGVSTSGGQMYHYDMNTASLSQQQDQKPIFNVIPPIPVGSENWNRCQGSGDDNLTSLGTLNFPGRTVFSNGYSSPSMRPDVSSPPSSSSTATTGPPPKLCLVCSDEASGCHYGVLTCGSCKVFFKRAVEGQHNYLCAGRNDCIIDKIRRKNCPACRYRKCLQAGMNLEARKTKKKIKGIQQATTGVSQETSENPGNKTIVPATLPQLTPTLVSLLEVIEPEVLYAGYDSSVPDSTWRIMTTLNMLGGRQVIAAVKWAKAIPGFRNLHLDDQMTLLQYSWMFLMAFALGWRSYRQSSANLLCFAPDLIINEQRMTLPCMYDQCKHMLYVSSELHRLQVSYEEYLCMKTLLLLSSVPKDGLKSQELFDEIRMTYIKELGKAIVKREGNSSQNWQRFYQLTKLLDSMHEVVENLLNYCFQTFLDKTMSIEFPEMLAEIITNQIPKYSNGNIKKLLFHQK

SMILES: OC[C@@H](O)[C@H](O)[C@H](O)[C@@H](O)CO
- Potency [1]: inactive
- Potency [2]: inactive
- Potency [3]: inactive
- Potency [4]: inactive
- Potency [5]: inactive
- outcome [6]: inactive
- outcome [7]: inactive
- Potency [8]: inactive
- outcome [9]: inactive
- outcome [10]: inactive
- Potency [11]: inactive
- outcome [12]: inactive
- outcome [13]: inactive
- outcome [14]: inactive
- Potency [15]: inactive
- outcome [16]: inactive
- outcome [17]: inactive

SMILES: CC1(C)O[C@@H]2C[C@H]3[C@@H]4C[C@H](F)C5=CC(=O)CC[C@]5(C)[C@H]4[C@@H](O)C[C@]3(C)[C@]2(C(=O)CO)O1
- Potency [1]: inactive
- Potency [2]: inactive
- Potency [18]: inactive
- Potency [3]: inactive
- Potency [4]: inactive
- Potency [5]: inactive
- outcome [6]: inactive
- outcome [7]: inactive
- Potency [8]: inactive
- outcome [9]: inactive
- outcome [10]: inactive
- Potency [11]: inactive
- outcome [12]: inactive
- outcome [13]: inactive
- outcome [14]: inactive
- Potency [15]: inactive
- outcome [16]: inactive
- outcome [17]: inactive
- Potency [19]: 18.2 nM [inconclusive] (active) and 3.9 nM (active)

SMILES: O=C(Oc1ccccc1)c1ccc(O)cc1
- Potency [1]: inactive
- Potency [2]: inactive
- Potency [18]: inactive
- Potency [3]: inactive
- Potency [4]: 61.1 µM (active)
- Potency [5]: 61.1 µM (active)
- outcome [6]: inactive
- outcome [7]: inactive
- Potency [8]: inactive
- outcome [10]: inactive
- Potency [11]: inactive
- outcome [12]: inactive
- outcome [13]: inactive
- outcome [14]: inactive
- Potency [15]: inactive
- outcome [16]: inactive
- outcome [17]: inactive
- Potency [19]: inactive

SMILES: CCCCOCCO
- Potency [1]: inactive
- Potency [2]: inactive
- Potency [18]: inactive
- Potency [3]: inactive
- Potency [4]: inactive
- outcome [6]: inactive
- outcome [7]: inactive
- Potency [8]: inactive
- outcome [9]: inactive
- outcome [10]: inactive
- Potency [11]: inactive
- outcome [12]: inactive
- outcome [13]: inactive
- outcome [14]: inactive
- Potency [15]: inactive
- outcome [16]: inactive
- outcome [17]: inactive
- Potency [19]: inactive
- Potency [20]: inactive

SMILES: CCCCNC(N)=O
- Potency [1]: inactive
- Potency [2]: inactive
- Potency [18]: inactive
- Potency [3]: inactive
- Potency [4]: inactive
- outcome [7]: inactive
- Potency [8]: inactive
- outcome [9]: inactive
- outcome [10]: inactive
- Potency [11]: inactive
- outcome [12]: inactive
- outcome [13]: inactive
- outcome [14]: inactive
- Potency [15]: inactive
- outcome [16]: inactive
- outcome [17]: inactive
- Potency [19]: inactive
- Potency [20]: inactive

SMILES: COCC(=O)O
- Potency [1]: inactive
- Potency [2]: inactive
- Potency [18]: inactive
- Potency [3]: inactive
- Potency [4]: inactive
- outcome [6]: inactive
- outcome [7]: inactive
- Potency [8]: inactive
- outcome [9]: inactive
- outcome [10]: inactive
- Potency [11]: inactive
- outcome [12]: inactive
- outcome [13]: inactive
- outcome [14]: inactive
- Potency [15]: inactive
- outcome [16]: inactive
- outcome [17]: inactive
- Potency [19]: inactive
- Potency [20]: inactive

SMILES: C=C(C)C(=O)OCCC[Si](OC)(OC)OC
- Potency [1]: inactive
- Potency [2]: inactive
- Potency [3]: inactive
- Potency [4]: inactive
- Potency [5]: 76.1 µM (active) and inactive
- outcome [6]: inactive
- outcome [7]: inactive
- Potency [8]: inactive
- outcome [9]: inactive
- outcome [10]: inactive
- Potency [11]: inactive
- outcome [12]: inactive
- outcome [13]: inactive
- outcome [14]: inactive
- Potency [15]: inactive
- outcome [16]: inactive
- outcome [17]: inactive
- Potency [19]: inactive
- Potency [20]: inactive

SMILES: CNC[C@H](O)[C@@H](O)[C@H](O)[C@H](O)CO
- Potency [1]: inactive
- Potency [2]: inactive
- Potency [18]: inactive
- Potency [3]: inactive
- Potency [4]: inactive
- outcome [6]: inactive
- outcome [7]: inactive
- Potency [8]: inactive
- outcome [10]: inactive
- Potency [11]: inactive
- outcome [12]: inactive
- outcome [13]: inactive
- outcome [14]: inactive
- Potency [15]: inactive
- outcome [16]: inactive
- outcome [17]: inactive

SMILES: NS(=O)(=O)c1cc2c(cc1Cl)NC=NS2(=O)=O
- Potency [1]: inactive
- Potency [2]: inactive
- Potency [18]: inactive
- Potency [3]: inactive
- Potency [4]: inactive
- Potency [5]: inactive
- outcome [7]: inactive
- Potency [8]: inactive
- outcome [9]: inactive
- outcome [10]: inactive
- Potency [11]: inactive
- outcome [12]: inactive
- outcome [13]: inactive
- outcome [14]: inactive
- Potency [15]: inactive
- outcome [16]: inactive

SMILES: O=C1O[C@H](CO)[C@@H](O)[C@H](O)[C@H]1O
- Potency [1]: inactive
- Potency [2]: inactive
- Potency [3]: inactive
- Potency [4]: inactive
- Potency [5]: inactive
- outcome [7]: inactive
- Potency [8]: inactive
- outcome [9]: inactive
- outcome [10]: inactive
- Potency [11]: inactive
- outcome [12]: inactive
- outcome [13]: inactive
- outcome [14]: inactive
- Potency [15]: inactive
- outcome [16]: inactive
- Potency [19]: inactive
- Potency [20]: inactive

SMILES: NCCc1ccc(O)c(O)c1
- Potency [1]: inactive
- Potency [2]: inactive
- Potency [18]: inactive
- Potency [3]: inactive
- Potency [4]: inactive
- Potency [5]: inactive
- outcome [6]: inactive
- outcome [7]: inactive
- Potency [8]: inactive
- outcome [10]: inactive
- Potency [11]: inactive
- outcome [12]: inactive
- outcome [13]: inactive
- outcome [14]: inactive
- Potency [15]: inactive
- outcome [16]: inactive
- outcome [17]: inactive

SMILES: CCCCC(CC)COC(=O)CCCCCCCC(=O)OCC(CC)CCCC (centres undefined)
- Potency [1]: inactive
- Potency [2]: inactive
- Potency [18]: inactive
- Potency [3]: inactive
- Potency [4]: inactive
- outcome [6]: inactive
- outcome [7]: inactive
- Potency [8]: inactive
- outcome [9]: inactive
- outcome [10]: inactive
- Potency [11]: inactive
- outcome [12]: inactive
- outcome [13]: inactive
- outcome [14]: inactive
- Potency [15]: inactive
- outcome [16]: inactive
- outcome [17]: inactive
- Potency [19]: inactive
- Potency [20]: inactive

SMILES: Clc1ccc(Cl)c(Cl)c1Cl
- Potency [1]: inactive
- Potency [2]: inactive
- Potency [18]: inactive
- Potency [3]: inactive
- outcome [6]: inactive
- outcome [7]: inactive
- Potency [8]: inactive
- outcome [10]: inactive
- Potency [11]: inactive
- outcome [12]: inactive
- outcome [13]: inactive
- outcome [14]: inactive
- Potency [15]: inactive
- outcome [16]: inactive
- outcome [17]: inactive
- Potency [19]: inactive
- Potency [20]: inactive

SMILES: C=C(C)C(=O)OCCCCCCCCCCCC
- Potency [1]: inactive
- Potency [2]: inactive
- Potency [18]: inactive
- Potency [3]: inactive
- Potency [4]: inactive
- outcome [6]: inactive
- outcome [7]: inactive
- Potency [8]: inactive
- outcome [9]: inactive
- outcome [10]: inactive
- Potency [11]: inactive
- outcome [12]: inactive
- outcome [13]: inactive
- outcome [14]: inactive
- Potency [15]: inactive
- outcome [16]: inactive
- Potency [19]: inactive
- Potency [20]: inactive
